Compound activity from PubChem.
In the library only some 4.9% were active in any assay of this set; here they are far more common.
NALP1 inh: NALP1 inhibition; S. cerevisiae NALP1/ASC/caspase-1 growth, X-gal OD620, 72 h; inhibition, % at 10 µM; 0.61% of 280,000 active; in the data active = inhibition mostly above about 24%, no sharp cut-off; inactive = mostly below about 32%
tim10-1 inh: growth inhibitors of tim10-1 mutant yeast. 2.2% of 330,000 active. inhibition, % at 20 µM. S. cerevisiae tim10-1 ts strain growth, BacTiter-Glo, 24 h;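 active = inhibition of at least 40%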;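 also: mutant grown at 25 °C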
NALP3 yeast inh: NALP3 inhibition in yeast; Yeast reconstituted NLRP3/ASC/caspase-1, beta-gal luminescence, 24 h; inhibition, % at 10 µM; 0.39% of 330,000 active;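 active = inhibition of 50% or more; inactive = inhibition below 50%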
SKKanGAS inh: blocks kanamycin growth of S. pyogenes SKKanGAS strain. BacTiter-Glo, 6 h. inhibition, % at 7.5 µM. 1.3% of 300,000 active;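 active = mean replicate score, as percent of positive control median, at least 50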;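 also: strain carries kanamycin resistance gene driven by streptokinase promoter and grows in 40 µg/ml kanamycin; loss of luminescence reflects streptokinase promoter inhibition or plain growth inhibition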
TIM10 inh: inhibits growth of TIM10 yeast strain; S. cerevisiae TIM10 strain growth, BacTiter-Glo luminescence, 24 h; inhibition, % at 10 µM; 1.4% of 330,000 active;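 active = inhibition of 40% or more at the single tested concentration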;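 also: wild-type TIM10 isogenic control strain grown at permissive 25 °C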
tim23-1 inh: inhibits growth of tim23-1 mutant yeast | S. cerevisiae tim23-1 growth, BacTiter-Glo luminescence, 24 h | 1.3% of 330,000 active | AID 463212 | inhibition, % at 20 µM;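 active = growth inhibition of the mutant yeast at or above 50%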;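 also: temperature-sensitive mutant grown at 25 °C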
tim10-1 conf: tim10-1 yeast growth inhibition, confirmed. shares compounds with tim10-1 inh. S. cerevisiae tim10-1 ts strain growth, BacTiter-Glo, 24 h. inhibition, % at 20 µM. 56% of 7,400 active. AID 463213;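 active = inhibition of yeast growth at or above a set limit in either of two repeat tests at 20 µM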;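 also: tim10-1 mutant grown at permissive 25 °C to find synthetic lethal compounds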
Each line names hits and unclear results; the compound was inactive in the other large screens (follow-up assays come after a bar, where shown).

CCc1ccc(NC(=O)c2cnn(-c3ccccc3)c2C2CCNCC2)cc1	none
COc1cc(C2C(C#N)=C(N)OC3=C2C(=O)CC(C)(C)C3)cc([N+](=O)[O-])c1O (stereo not given)	none
O=C(c1ccc2ccccc2n1)N1CCN(S(=O)(=O)c2ccccc2)CC1	none (no result: NALP1 inh, SKKanGAS inh)
Cc1cc(C)c(NC(=O)CSc2nnnn2-c2cccnc2)c(C)c1	none
O=C1CC(N2CCN(c3cccc(C(F)(F)F)c3)CC2)C(=O)N1c1ccccc1 (stereo not given)	tim10-1 inh 40.8 | tim10-1 conf inactive
Cc1cccc(C)c1NC(=S)NCCSc1ccc(Cl)cc1	tim10-1 inh 42 | tim10-1 conf inactive
COc1cc2oc(=O)cc(-c3ccc(-c4ccc(N(C)C)cc4)cc3)c2c(OC)c1OC	none (no result: NALP1 inh, NALP3 yeast inh, SKKanGAS inh)
Cc1ccc(S(=O)(=O)NCC(=O)OCC(=O)N2CC(C)OC(C)C2)cc1 (stereo not given)	none (no result: NALP1 inh, SKKanGAS inh)
CCOc1ccc(NC(=O)COc2cccc3c2CCN(Cc2cccnc2)C3=O)cc1	none
COc1ccc(CCn2c(-c3ccc(C(C)(C)C)cc3)n[nH]c2=S)cc1OC	none
O=C(NNC(=O)c1ccc(NC(=O)c2ccccc2)cc1)c1ccc(F)cc1	none
O=C(c1cccs1)c1c[nH]cc1-c1ccccc1	tim10-1 inh 52 (no result: NALP1 inh) | tim10-1 conf 38
Cc1cc2ncn(/N=C/c3ccc(-c4ccccc4)o3)c2cc1C	tim10-1 inh 47 | tim10-1 conf inactive
O=C1c2ccc(-c3ccc(Cl)c(C(F)(F)F)c3)cc2S(=O)(=O)c2cccc(C(=O)N3CCN(c4ccc(Cl)cn4)CC3)c21	none (no result: NALP1 inh, SKKanGAS inh)
CC1CN(C(=O)Nc2cccc(C(F)(F)F)c2)CC(C)O1 (stereo not given)	none
COc1ccc(N2C(=O)CC(Sc3nc4ccccc4s3)C2=O)cc1 (stereo not given)	tim10-1 inh 41 | tim10-1 conf 33
CCCC(=O)OC(C(=O)Nc1cc(C(F)(F)F)ccc1Cl)c1ccccc1 (stereo not given)	none
O=C(O)c1ccc(NC(=S)NC2CCCCC2)cc1	none
COCCN1CN(S(=O)(=O)c2cccc(Cl)c2)c2nc3ccccc3nc21	tim10-1 inh 45 | tim10-1 conf inactive
O=C(Nc1ccc(N2CCOCC2)c(Cl)c1)c1c(F)c(F)c(F)c(F)c1F	tim10-1 inh 50.2 | tim10-1 conf 39.8
CCCNC(=S)N1CCN(c2nc(C)nc3sc4c(c23)CCCC4)CC1	tim10-1 inh 42.5 | tim10-1 conf inactive
CCN1C(=O)CC(N2CCC(Nc3ccc(OC)cc3)CC2)C1=O (stereo not given)	none (no result: SKKanGAS inh)
O=[N+]([O-])/C(C(Cl)=C(Cl)Cl)=C(/Sc1ccccc1)N1CCCCC1	tim10-1 inh 41 | tim10-1 conf 45
COc1ccc(Nc2nc(N)nc(CSC(=S)N3CCN(c4ccccc4)CC3)n2)cc1	tim10-1 inh 41 | tim10-1 conf inactive
CC1=CC(C)(C)Nc2ccc(OC(=O)c3cccnc3)cc21	tim10-1 inh 40 | tim10-1 conf inactive
CCN(C(=O)CSc1ncccc1C(=O)OC(C)C)c1cccc(C)c1	tim10-1 inh 42 | tim10-1 conf inactive
CCCOc1cccc(NC(=O)c2c(-c3ccccc3)noc2C)c1	tim10-1 inh 41 | tim10-1 conf inactive
CCn1c2ccccc2c2nnc(SCc3ccccc3)nc21	tim10-1 inh 44 | tim10-1 conf inactive
NC(=O)CSc1nc2cc([N+](=O)[O-])ccc2n1-c1cccc(C(F)(F)F)c1	none
O=c1c2ccccc2nc2c3ccccc3c(Cl)nn12	none (no result: tim10-1 inh, NALP3 yeast inh, TIM10 inh, tim23-1 inh)
O=C(NNC(=O)c1ccccc1O)c1ccc(S(=O)(=O)Nc2ccccc2)cc1	none (no result: NALP1 inh)
CN(C)c1ccnc2sc(C(=O)c3ccc(Br)cc3)c(N)c12	tim10-1 inh 43 | tim10-1 conf inactive
CCc1cc2c(C)cc(=O)oc2cc1OC(=O)C1CCCN1C(=O)OC(C)(C)C (stereo not given)	tim10-1 inh 46 | tim10-1 conf inactive
Oc1ccc(-c2nnc(-c3ccc(O)cc3)nn2)cc1	none
Fc1ccc(NC(=S)Nc2cccc3ccccc23)cc1F	tim10-1 inh 41.8 | tim10-1 conf inactive
CCOc1ccc(S(=O)(=O)NCCC(=O)NCc2cccnc2)cc1	none (no result: NALP1 inh)
O=C(COC(=O)/C=C/c1cccs1)Nc1nc(-c2cccc(Br)c2)cs1	none (no result: NALP1 inh)
CCOC(=O)c1cc(CC)sc1NC(=O)c1ccc2c(c1)OCCO2	tim10-1 inh 41.3 | tim10-1 conf inactive
Cc1cccc2c(C(=O)O)c3cccc(C)c3nc12	none (no result: NALP1 inh)
Cc1cccc(C)c1NC(=O)c1cc(-c2ccccn2)nc2ccccc12	tim10-1 inh 41 | tim10-1 conf inactive
O=C(CC(C(=O)N1CCc2ccccc21)n1ccnc1)N1CCc2ccccc2C1 (stereo not given)	tim10-1 inh 40 | tim10-1 conf 35
CCOC(=O)c1cc(-c2cccs2)nc2c1c(C)nn2-c1ccccn1	tim10-1 inh 52, SKKanGAS inh 58 | tim10-1 conf 40
CC(=O)Nc1ccc(S(=O)(=O)NCCC(=O)Nc2cc(C)ccn2)cc1	none (no result: NALP1 inh)
N/C(=N\OC(=O)N1CCOCC1)c1ccccc1	none
COc1ccc(NC(=O)C2CCCN(c3ncnc4onc(-c5ccc(F)cc5)c34)C2)cc1 (stereo not given)	tim10-1 inh 42 | tim10-1 conf inactive
Cc1c(C(=O)c2ccc(N(C)C)cc2)c2ccccn2c1CCC#N	tim10-1 inh 40 | tim10-1 conf inactive
Clc1ccc(Cl)c2sc(N3CCCC3)nc12	tim10-1 inh 47 | tim10-1 conf 37
COc1ccc(-c2cc(C)no2)cc1S(=O)(=O)NCCCN(C)Cc1ccccc1	none
CCOC(=O)c1cc(C)n(-c2ccc(Cl)cc2)c1C	none
O=C(NC1CC1)C1=C[C@@H](c2coc3ccccc3c2=O)C[C@@H](OCCCCO)O1	none (no result: NALP1 inh)
CCOc1ccc(OCCC(=O)OCC(=O)N2CCN(S(=O)(=O)c3ccc(C)cc3)CC2)cc1	none (no result: NALP1 inh)
Cc1nnc(SC2CC(=O)N(c3ccccc3)C2=O)s1 (stereo not given)	tim10-1 inh 47 | tim10-1 conf 38
CCn1c(=O)c(C(=O)Nn2c(C)nc3ccccc3c2=O)c(O)c2ccccc21	tim10-1 inh 43 | tim10-1 conf inactive
CC(=O)c1ccc(-c2cccc([C@H]3[C@@H]4C=CC[C@@H](C)[C@@H]4C(=O)N3Cc3ccccc3)c2)cc1	none (no result: NALP1 inh, NALP3 yeast inh, SKKanGAS inh)
CC(=O)Nc1ccc(N=Cc2c(O)ccc3ccccc23)cc1	none
O=C(CNc1cccc2ccccc12)N/N=C/c1cccc(Oc2ccccc2)c1	tim10-1 inh 42 | tim10-1 conf inactive
CC(C)COC(=O)n1c(=O)oc2cc(S(=O)(=O)N3CCCCC3)ccc21	tim10-1 inh 41.0 | tim10-1 conf 38.3
